Rows were chosen to be rich in hits. Some 2.5% of all compounds tested hit in one or more screens of this group.
PKA-R2B act – activates the human PKA-R2B holoenzyme complex; PKA-R2B holoenzyme dissociation, Cy5-IP20 fluorescence polarization; R2B truncated from residue 108, S112A mutant; 0% DMSO only, 100% 113 µM cGMP; hit rate 0.079% among 340,000; P22694+P31323; AID 504700; activation, % at 11.4 µM;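 active = activation above a cutoff set at the mean over all compounds plus 3 SD, cut at about 18% in these data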;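 note: higher means more holoenzyme dissociation and a rise in polarization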
Target sequence (P31323 whole entry, looked up, other chains not shown, the tested form may be a part): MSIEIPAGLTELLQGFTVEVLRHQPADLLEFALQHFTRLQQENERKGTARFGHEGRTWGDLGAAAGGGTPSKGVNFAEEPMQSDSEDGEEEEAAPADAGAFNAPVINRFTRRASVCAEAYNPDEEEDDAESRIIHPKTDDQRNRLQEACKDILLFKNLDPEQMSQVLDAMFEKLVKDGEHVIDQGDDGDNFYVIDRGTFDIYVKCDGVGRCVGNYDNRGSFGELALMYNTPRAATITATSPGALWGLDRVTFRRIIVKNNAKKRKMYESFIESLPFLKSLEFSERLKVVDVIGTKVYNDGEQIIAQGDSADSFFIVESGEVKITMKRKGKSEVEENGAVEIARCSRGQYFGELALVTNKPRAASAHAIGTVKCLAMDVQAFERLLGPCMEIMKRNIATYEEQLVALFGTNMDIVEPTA
CHT block – human CHT choline transport inhibition; CHT-expressing cells, membrane potential dye, choline response; stronger effect = lower value; hit rate 0.86% among 310,000; AID 488975; B-score at 10 µM;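 active = B-score over 3 SD under the library average, and starting fluorescence ratio not unusually high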;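 note: choline stimulus applied at its EC90 after an EC20 pre-addition; B-score computed on integrated fluorescence ratio after choline addition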
TMEM16A inh – inhibitors of mouse TMEM16A calcium-activated chloride channel | Q8BHY3 | normalized B-score (activity score, 25-100; higher = stronger inhibition) at 10 µM | HEK293 TMEM16A/YFP iodide influx fluorescence, ionomycin | hit rate 1.2% among 310,000 | AID 588511;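 active = ratio plate-corrected score three or more library SD toward inhibition, starting fluorescence score within five deviations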;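 note: score derived from kinetic fluorescence span divided by baseline fluorescence per well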
CHT allo act – allosterically activates the human high affinity choline transporter. B-score at 10 µM. hit rate 0.49% among 310,000. CHT-expressing cells, membrane potential dye, choline EC20; stronger effect = higher value; LV-AA mutant CHT in HEK293 cells. AID 488977;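 active = initial fluorescence not abnormally high and integrated response B-score, plate-corrected, over 3 SD above library mean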
PKA-R1A act – activates the PKA-R1A holoenzyme complex | P00514+P68181 | PKA-R1A dissociation, Cy5-IP20 fluorescence polarization; scaled: DMSO 0%, 113 µM cGMP 100% | activation, % at 11.4 µM | hit rate 0.083% among 340,000 | AID 504707;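 active = percent activation above the mean of all tested compounds plus 3 SD, cut at about 19% in these data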;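 note: higher means more PKAc released from R1A so a rise in polarization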
TMEM16A act – activates or potentiates the mouse TMEM16A chloride channel. Q8BHY3. HEK293 TMEM16A/YFP-H148Q/I152L, iodide quench fluorescence; stronger effect = lower value. B-score at 10 µM. hit rate 0.3% among 340,000;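 active = fluorescence-ratio B-score plate-corrected deviation score at least 3 library SD below zero, with starting fluorescence score within 5 deviations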;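 note: channel opened by trigger with iodide after compound preincubation; score built on the fluorescence ratio of max minus min over baseline; more negative score means more quench and so TMEM16A activation or potentiation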
CHT inh conf – human CHT inhibition, confirmatory screen | shares compounds with CHT block | CHT-expressing cells, choline membrane potential dye; LV-to-AA substituted CHT, HEK293 cells | CHT activity remaining % of control (stronger effect = lower value), % at 10 µM | hit rate 70% among 2,400 | AID 493221;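 active = choline transporter activity left, mean of duplicates at 10 µM, below buffer-only control mean minus 3 SD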;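 note: depolarization triggered by choline at its EC90 following an EC20 pre-addition; 0% = hemicholinium-3 full block and 100% = buffer-only control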
HEK293 CHT ctr – activity in parental HEK293 cells lacking CHT; shares compounds with CHT block; membrane potential dye, choline response; active = decrease or increase beyond buffer ±3SD; membrane potential ratio readout (active if shifted either direction beyond buffer ±3SD; no single direction) at 10 µM; hit rate 4% among 2,400; AID 493222;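 note: parental cells lack the transporter so any hit is non-specific; ratio is peak minus trough fluorescence over baseline after EC90 choline challenge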
* marks the source's active call; other numbers are inactive results.

Screening Cc1[nH]c2ccccc2c1N=Nc1c(C)n(C)n(-c2ccccc2)c1=O returned PKA-R2B act -2, CHT block -13*, TMEM16A inh inactive, CHT allo act inactive, PKA-R1A act 2, TMEM16A act inactive, CHT inh conf inactive and HEK293 CHT ctr inactive.
`CCc1cccc(NC(=S)N(CCOC)C(C)c2ccco2)c1` (centres undefined) gave PKA-R2B act -5, CHT block inactive, TMEM16A inh inactive, CHT allo act inactive, PKA-R1A act 6 and TMEM16A act inactive.
Screening CC(C)(C)NS(=O)(=O)c1ccc(N2C(=O)c3ccccc3C2=O)cc1 returned PKA-R2B act 9, CHT block -7.5*, TMEM16A inh inactive, CHT allo act inactive, PKA-R1A act -4, TMEM16A act inactive, CHT inh conf 60%* and HEK293 CHT ctr inactive.
Screening CN(Cc1ccccc1)C(=O)CN1CCN(C(c2ccccc2)c2ccccc2)CC1 returned PKA-R2B act -2, CHT block -8.3*, TMEM16A inh inactive, CHT allo act inactive, PKA-R1A act -4, TMEM16A act inactive, CHT inh conf 52%* and HEK293 CHT ctr inactive.
Screening CCC(Oc1ccc2c(c1)C(=O)CC(C)(C)O2)C(=O)NCCN1CCCCCC1 (centres undefined) returned PKA-R2B act -3, CHT block -6.4*, TMEM16A inh inactive, CHT allo act inactive, PKA-R1A act -23, TMEM16A act inactive, CHT inh conf 31%* and HEK293 CHT ctr inactive.
For Cc1ccccc1C(=O)OC(C)CN1CCN(C)CC1 (centres undefined) the results were PKA-R2B act 7, CHT block -6.1*, TMEM16A inh inactive, CHT allo act inactive, PKA-R1A act 1, TMEM16A act inactive, CHT inh conf 46%* and HEK293 CHT ctr inactive.
For CCN(CC)C(=O)c1ccc(COc2ccccc2Br)o1 the results were PKA-R2B act -4, CHT block -8.2*, TMEM16A inh inactive, CHT allo act inactive, PKA-R1A act -3, TMEM16A act inactive, CHT inh conf 58%* and HEK293 CHT ctr inactive.
Screening COc1ccccc1-c1c(C)nn2c(N3CCOCC3)cc(C)nc12 returned PKA-R2B act -4, CHT block inactive, TMEM16A inh inactive, CHT allo act inactive, PKA-R1A act 7 and TMEM16A act inactive.
CCc1nc(NC(C)C)c2oc3ccccc3c2n1 was read as PKA-R2B act 1, CHT block inactive, TMEM16A inh inactive, CHT allo act inactive, PKA-R1A act 6 and TMEM16A act inactive.
For CSc1nnc(-c2ccc(F)cc2)o1 the results were PKA-R2B act 4, CHT block inactive, TMEM16A inh inactive, CHT allo act inactive, PKA-R1A act -6 and TMEM16A act inactive.
CC[n+]1c(/C=C/c2ccc(OC)c(OC)c2)ccc2ccccc21 was read as PKA-R2B act 9, CHT block inactive, TMEM16A inh inactive, CHT allo act inactive, PKA-R1A act -2 and TMEM16A act inactive.
Screening COc1ccc(/C(O)=C2/C(=O)C(=O)N(c3ccccn3)C2c2cccc(Cl)c2)cc1 (centres undefined) returned PKA-R2B act -5, CHT block -5.3*, TMEM16A inh inactive, CHT allo act inactive, PKA-R1A act -7, TMEM16A act inactive, CHT inh conf 59%* and HEK293 CHT ctr inactive.
`O=C(CSc1ccc(-c2nc3ccccc3[nH]2)cn1)Nc1ccc2c(c1)OCCO2` gave PKA-R2B act 4, CHT block inactive, TMEM16A inh inactive, CHT allo act inactive, PKA-R1A act 0 and TMEM16A act inactive.
COc1ccc(CCN2CC(C(=O)NCC(=O)Nc3ccc(F)c(F)c3)CC2=O)cc1OC (centres undefined) was read as PKA-R2B act 11, CHT block inactive, TMEM16A inh inactive, CHT allo act inactive, PKA-R1A act 3 and TMEM16A act inactive.
`CCC(C)N1CC(=O)N2C(c3ccc(OC)cc3OC)c3[nH]c4ccccc4c3C[C@H]2C1=O` (some centres undefined) gave PKA-R2B act 4, CHT block inactive, TMEM16A inh inactive, CHT allo act inactive, PKA-R1A act 6 and TMEM16A act inactive.
For CCCCC(CC)C(=O)NCc1ccccc1OC (centres undefined) the results were PKA-R2B act -18, CHT block -5.6*, TMEM16A inh inactive, CHT allo act inactive, PKA-R1A act -5, TMEM16A act inactive, CHT inh conf inactive and HEK293 CHT ctr inactive.
`O=C/C=C/c1coc2ccc3ccccc3c2c1=O` gave CHT block inactive, TMEM16A inh inactive and CHT allo act inactive.
For Cc1ccc(S(=O)(=O)c2ccc([N+](=O)[O-])o2)cc1 the results were PKA-R2B act -6, PKA-R1A act -7 and TMEM16A act inactive.
For CC12CCC(C(=O)NNc3ccc([N+](=O)[O-])cc3)(OC1=O)C2(C)C (centres undefined) the results were PKA-R2B act 11, CHT block -10*, TMEM16A inh inactive, CHT allo act inactive, PKA-R1A act 0, TMEM16A act inactive, CHT inh conf inactive and HEK293 CHT ctr inactive.
Cc1cc(N2CCCC2=O)cc(C)c1S(=O)(=O)NCCOc1ccccc1 was read as PKA-R2B act 2, CHT block -5.9*, TMEM16A inh inactive, CHT allo act inactive, PKA-R1A act 4, TMEM16A act inactive, CHT inh conf 67%* and HEK293 CHT ctr -8.4*.
Screening Brc1ccc(C2=Nn3cnnc3SC2)cc1 returned PKA-R2B act -12, CHT block inactive, TMEM16A inh inactive, CHT allo act inactive, PKA-R1A act -3 and TMEM16A act inactive.
For CC(C)OP(=O)(OC(C)C)/C(C=O)=N\Nc1ccc([N+](=O)[O-])cc1 the results were PKA-R2B act 0, CHT block -8.4*, TMEM16A inh inactive, CHT allo act inactive, PKA-R1A act -9, TMEM16A act inactive, CHT inh conf inactive and HEK293 CHT ctr inactive.

Screens deposited in PubChem BioAssay by several laboratories.
